Screening results (PubChem BioAssay)
Only some compounds are listed: those with a hit (about 21% of all), similar ones and a draw of the others.
CHX counter = counter-screen hit for Shiga toxin inhibitors, cycloheximide | cell reporter, cycloheximide protein synthesis inhibition counterscreen | AID 2314 | max response, % | 300,000 tested, 12% active; in the data active = max response mostly above about 13%, no sharp cut-off; inactive = mostly below about 14%; also: read at 38.3 µM for the half of the compounds with a filed dose; 0% is about no effect
SARS PLP yeast = SARS-CoV PLP inhibition in yeast | Potency, µM (top dose mostly 32.9 µM), for the others: at the top dose activity, positive = growth rescue, actives largely listed as activators | AID 485353 | 330,000 tested, 0.19% active | S. cerevisiae expressing SARS-CoV PLpro, growth rescue; calls by dose curve; also: potency is read from the fitted curve at half-maximal effect; 0% is about no effect; nearly all actives have a fitted effect of over 55% in size
NS1 function inh = influenza NS1 inhibition | 270,000 tested, 0.4% active | AID 2326 | Potency, µM (highest dose often 46.1 µM), inactives show top-dose activity, positive = more growth; calls by dose curve; also: potency is read from the fitted curve at half-maximal effect; actives are rising curves; nearly all actives have a fitted effect of over 50% in size
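Growth recovery, yeast-based: influenza A NS1 expressed in S. cerevisiae causes slow growth, and suppressors are detected by OD600. The parent strain without NS1 is used as positive control.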
Pf growth 96h = P. falciparum growth inhibition at 96 hour, primary screen for plastid delayed-death inhibitors; P. falciparum luciferase reporter growth, 96 h; Potency, µM (doses to about 28.7 µM), inactives show at the highest dose activity change, negative = inhibition, actives largely listed as inhibitors; 320,000 tested, 6.9% active; AID 504834; also: potency is read from the fitted curve at half-maximal effect; % is scaled to controls: 0 for no effect and ±100 for the full control effect
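Readout is luminescence from an integrated firefly luciferase in P. falciparum. Red cells, 2% hematocrit and 0.05% parasitemia final, were cultured with compound through two parasite generations (96 hours) at 37 C, 5% CO2.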
Pf growth 48h = inhibits P. falciparum growth in the first generation, 48 h; P. falciparum luciferase growth in erythrocytes, 48 h; Potency, µM (doses to about 28.7 µM), inactives show at the top dose activity change, negative = inhibition, usual class: inhibitors; 310,000 tested, 5.9% active; AID 504832; also: potency is read from the fitted curve at half-maximal effect; % is scaled to controls: 0 for no effect and ±100 for the full control effect
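In quantitative HTS format, infected erythrocytes bearing luciferase-reporter parasites were treated for a single generation at 37 C. Luminescence after adding detection reagent served as the growth measure.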
Shiga toxin inh = inhibitors of Shiga toxin in Vero cells; inhibition, % at 38.7 µM; 290,000 tested, 9.2% active; Vero cells, Shiga toxin protein synthesis inhibition reporter; in the data active = inhibition mostly above about 28%, no sharp cut-off; inactive = mostly below about 43%; also: 0% is about no effect
The depositor's hits bear a star; i = inactive; ? = inconclusive; · = no result shown. Unless noted, calls follow the shape of the dose curve; as a rule, active = well fitted inhibition curve with a large enough effect; inconclusive = small, poorly fitted or top-dose-only effect, or another doubt; inactive = no such curve, though single readings can be large or run the other way.

SMILES	CHX counter	SARS PLP yeast	NS1 function inh	Pf growth 96h	Pf growth 48h	Shiga toxin inh
COCCNC(=O)c1onc(CSc2ccccc2)c1C(=O)NCCOC	·	-1%	·	45%	30%	·
O=C(NCCc1ccc(F)cc1)Nc1ccc([N+](=O)[O-])cc1	21*	-13%	-92%	-5%	?	54
COc1cccc(NC(=O)c2cc([N+](=O)[O-])ccc2NCc2cccnc2)c1	-2	-10%	6%	?	10µM*	-7
CCCCc1ccc(-c2nc(NC(=O)C3C4CCC(O4)C3C(=O)O)sc2C)cc1 (stereo not drawn)	44*	-29%	-115%	98%	33%	58*
c1ccc(CSc2ncn[nH]2)nc1	-1	-1%	-1%	5.2µM*	6%	7
CC(=O)N1c2ccccc2NC2=C(C(=O)CC(C)(C)C2)C1c1cccn1C (stereo not drawn)	-3	3%	·	?	-18%	-10
Cc1cccc(-c2noc(CN(C)C(=O)c3ccc4c(c3)OCO4)n2)c1	1	6%	-1%	-19%	14%	-6
CCN(C(=O)Cc1c(C(=O)O)[nH]c2ccccc12)c1cc(OC)ccc1OC	-2	?	-8%	7.4µM*	?	4
O=[N+]([O-])c1ccc(C(O)CN=Cc2ccc(O)cc2O)cc1 (stereo not drawn)	-1	0%	-39%	3%	-8%	-2
O=C(Nc1nnc(CCN2CCCCC2)s1)c1ccccc1	33*	-10%	·	-13%	85%	40
Cc1ccccc1NC(=O)Cc1nnc(N)s1	-4	0%	2%	22%	0%	9
C=CCOc1ccc(/C(CC)=N/O)c(OC)c1	13*	-4%	-5%	·	8%	27
CC(NC(=O)COC(=O)c1c[nH]c2ccccc12)c1ccccc1 (stereo not drawn)	·	0%	·	·	·	·
Cc1csc(SCC(=O)c2ccc(S(=O)(=O)N3CCOCC3)cc2)n1	-4	4%	0%	10µM*	?	28
CCCOc1ccc(-c2c(=O)n(OCC(=O)OCC)c3ccccc3[n+]2[O-])cc1	39*	-3%	-3%	5%	20%	59*
Fc1cc(Br)ccc1COc1ccc(-c2nnco2)cc1	36*	1%	1%	83%	84%	93*
Cc1cccc(N2CCN(S(=O)(=O)c3ccc4c(c3)n(C)c(=O)c(=O)n4C)CC2C)c1 (stereo not drawn)	-2	3%	-1%	·	36%	-10
CC(=O)NCCn1c(SCc2ccccc2F)nc2ccccc2c1=O	-4	-3%	-8%	?	-4%	-18
CCCCN1CN(S(=O)(=O)c2cccs2)c2nc3ccccc3nc21	8	4%	-13%	0%	43%	12
CC(C)[C@H](NC(=O)c1ccco1)C(=O)N(C)Cc1c(F)cccc1Cl	-2	-4%	7%	-6%	2%	56
CCOC(=O)C1(Cc2cccc(F)c2)CCN(CC(O)CO)CC1 (stereo not drawn)	-2	1%	2%	0%	-8%	2
CN1CCN(C(c2ccc(C(F)(F)F)cc2)c2ccc3cccnc3c2O)CC1 (stereo not drawn)	-3	-15%	-157%	?	?	-15
COc1ccc(Oc2nc(C)cc(C)c2S(C)(=O)=O)cc1	2	3%	-6%	62%	11%	-3
CCN(CC)c1nc(Nc2ccccc2)nc(Oc2ccc(C(=O)OC)cc2)n1	-1	-3%	-13%	-33%	15%	16
CN(C)c1ccc(/C=C(\C#N)c2ccccn2)cc1	-5	-50%	2%	-2%	-23%	-15
SMILES	CHX counter	SARS PLP yeast	NS1 function inh	Pf growth 96h	Pf growth 48h	Shiga toxin inh
CCCN(C(=O)CSc1nnnn1-c1ccccc1OC)C1CCS(=O)(=O)C1 (stereo not drawn)	-1	-2%	0%	-22%	?	-5
CN1CCN(S(=O)(=O)c2ccc(NC(=O)c3csc4ccccc34)cc2)CC1	-3	-1%	-6%	·	4.7µM*	30
CC(=O)c1cccc2c(O)c(C3=Nc4ccccc4C3=O)[nH]c12	48*	-65%	-36%	?	-39%	89*
CCN(CC)CCNc1nc(SC)nc2sc3c(c12)CCN(C)C3	-1	0%	5%	?	?	-6
CSc1nc(-c2ccco2)nn1C(=O)c1cccs1	9	-1%	-10%	?	9%	22
O=c1cc(O)c2ccccc2n1Cc1ccccc1F	9	17%	·	i	-25%	-5
Cc1cccc(/C=N/Nc2nncc3ccccc23)c1	24*	-7%	·	458%	288%	47*
CCNC(=S)Nc1ccc(N(c2ccccc2)C(C)C)cc1	17*	0%	-5%	·	0%	57*
CC(C)n1cc(/C=N/Nc2ccc(Cl)c(C(=O)O)c2)c2ccccc21	49*	-3%	15%	16%	131%	·
O=C(Nc1cccnc1)c1ccc2snnc2c1	21	2%	-12%	15%	36%	-1
O=C(NCc1ccccc1)C1(c2cccc(F)c2)CCCC1	5	0%	·	1%	-11%	6
CCC(C)Oc1cc(-c2ccnc(Nc3cccc(Cl)c3)n2)ccn1 (stereo not drawn)	4	-4%	1%	?	?	19
